PvdQ inh = blocks Pseudomonas aeruginosa PvdQ acylase activity | inhibition, % at 10 µM | purified PvdQ acylase, fluorescence plate reader | hit rate 0.063% among 340,000 | AID 488965; in the data active = inhibition above about 30%, passing the limit was not always enough
SIRT5 block = inhibitors of human sirtuin-5 desuccinylase. Q9NXA8. hit rate 1.1% among 330,000. Purified SirT5, succinyl-peptide AMC, trypsin-coupled fluorescence. inhibition, % at 15 µM; in the data active = inhibition above about 15%
Target sequence (Q9NXA8 whole entry, looked up): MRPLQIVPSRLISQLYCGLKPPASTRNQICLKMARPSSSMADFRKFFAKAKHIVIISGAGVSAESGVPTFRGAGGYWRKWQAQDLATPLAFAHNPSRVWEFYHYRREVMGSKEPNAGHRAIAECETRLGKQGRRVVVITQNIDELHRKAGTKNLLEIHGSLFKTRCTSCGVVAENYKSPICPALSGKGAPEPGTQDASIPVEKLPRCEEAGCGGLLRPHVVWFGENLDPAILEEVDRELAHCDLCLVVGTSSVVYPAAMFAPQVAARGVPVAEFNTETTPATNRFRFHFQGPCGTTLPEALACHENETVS
dFosB act = activators of mouse delta FosB homodimer; P13346; purified delta FosB, TAMRA-CDK5 oligo fluorescence polarization; percent of positive-control signal above neutral wells; activation, % at 25 µM; hit rate 0.99% among 340,000;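 active = mean activation above about 17%, with every replicate also reaching it, limit read from the data, passing the limit was not always enough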
PglD DTNB = inhibitors of Campylobacter jejuni PglD acetyltransferase. hit rate 0.098% among 360,000. purified PglD enzyme, DTNB colorimetric CoA detection. inhibition, % at 12.5 µM; in the data active = inhibition above about 16%, passing the limit was not always enough
CDK5 inh = inhibitors of human CDK5/p35 kinase | Recombinant CDK5/p35, ADP-Glo luminescence, 60 min | inhibition, % at 10 µM | hit rate 0.01% among 330,000 | AID 488839;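 active = highest replicate inhibition of at least 50% and at least 75% of replicates reaching 50%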
FGF22 binding = binders of recombinant human FGF22 by thermal shift. Q9HCT0. activity (Tm shift, normalised), % at 9.99 µM. hit rate 1.5% among 340,000. SYPRO orange fluorescence; percent of sucrose octasulfate shift, DMSO zero;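 active = mean Tm shift, scaled 0 neutral to 100 positive control, at about 1.3% or above, every replicate too, limit read from the data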
Target sequence (Q9HCT0 whole entry, looked up): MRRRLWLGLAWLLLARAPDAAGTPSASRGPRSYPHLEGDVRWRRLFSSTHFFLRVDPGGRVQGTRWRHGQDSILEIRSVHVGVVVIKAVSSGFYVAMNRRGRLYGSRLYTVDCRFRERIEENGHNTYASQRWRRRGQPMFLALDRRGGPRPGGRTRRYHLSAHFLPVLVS
Of the large screens only hits and unclear results are named; the others gave an inactive call. Rows were chosen to be rich in hits. Some 2.8% of all compounds tested hit in one or more screens of this group.

COc1ccc(/C=N/NC(=O)c2nnn(-c3nonc3N)c2CN(C)c2ccccc2)cc1	none
CC1(C)C(C=C(Cl)Cl)C1C(=O)N/N=C/c1ccccc1F (configuration not stated)	none
CCOC(=O)c1c(N2C(=O)Nc3ccccc3N2O)sc2c1CCCC2	none (no result: PglD DTNB)
CC(C)C#Cc1cnc2c(c1)C(=O)N([C@H](C)CO)C[C@H](C)[C@@H](CN(C)C(=O)CN1CCOCC1)O2	SIRT5 block 39.5 (no result: PvdQ inh, dFosB act, CDK5 inh)
CC(C)C#Cc1ccc([C@@H]2[C@@H](CO)N3C(=O)CN(C(=O)c4ccc5c(c4)OCO5)C[C@H]23)cc1	SIRT5 block 20 (no result: PvdQ inh, dFosB act, PglD DTNB, CDK5 inh, FGF22 binding)
O=C(CNC(=O)c1ccccc1Cl)N/N=C/c1ccc2c(c1)OCO2	none
Cc1cc(C)n2nc(SCC(=O)N3CCC(C(=O)O)CC3)nc2n1	FGF22 binding 44.3 (no result: SIRT5 block, PglD DTNB)
Cc1cccc(C)c1-n1cccc1/C=C1/C(=N)N2C(=NC1=O)SN=C2S(C)(=O)=O	FGF22 binding 44 (no result: PglD DTNB)
C[C@H](CO)N1C[C@H](C)[C@H](CN(C)S(=O)(=O)c2cn(C)cn2)OCCCC[C@H](C)Oc2ccc(NS(=O)(=O)c3ccc(F)cc3)cc2C1=O	none (no result: PvdQ inh, dFosB act, CDK5 inh)
Cc1ccccc1-c1ccc2c(c1)O[C@H](CN(C)C(=O)Nc1ccccc1)[C@@H](C)CN([C@H](C)CO)S2(=O)=O	none (no result: PvdQ inh, dFosB act, CDK5 inh)
CC(C)NC(=O)N(C)C[C@@H]1Oc2ccc(NC(=O)Nc3ccc(F)cc3)cc2C(=O)N([C@H](C)CO)C[C@@H]1C	none (no result: PvdQ inh, dFosB act, CDK5 inh)
CCn1nc(C(=O)OCC(=O)N(CC(C)C)c2c(N)n(Cc3ccccc3)c(=O)[nH]c2=O)c2ccccc2c1=O	FGF22 binding 9.2
O=C(Oc1cccc(-n2cnnn2)c1)C1CCCCC1	none (no result: SIRT5 block, FGF22 binding)
CCCN(C)C[C@@H]1Oc2cc(C#CC3CCCC3)ccc2S(=O)(=O)N([C@@H](C)CO)C[C@H]1C	none (no result: PvdQ inh, dFosB act, CDK5 inh)
O=C(NC1CCCc2ccccc21)c1ccc([N+](=O)[O-])cc1 (configuration not stated)	FGF22 binding 43.5
C[C@H](CO)N1C[C@H](C)[C@@H](CN(C)S(=O)(=O)c2cn(C)cn2)Oc2ccc(NS(=O)(=O)c3cn(C)cn3)cc2CC1=O	none (no result: PvdQ inh, dFosB act, CDK5 inh)
Cc1cc(C)n2nc(SC(C)C(=O)N3CCCC3)nc2n1 (configuration not stated)	none
CC(C)NC(=O)Nc1ccc2c(c1)C(=O)N([C@H](C)CO)C[C@H](C)[C@@H](CN(C)CC1CC1)OCCCC[C@H](C)O2	none (no result: PvdQ inh, dFosB act, CDK5 inh)
C[C@@H]1CN([C@@H](C)CO)C(=O)c2cc(NC(=O)CCCN(C)C)ccc2O[C@@H]1CN(C)CC1CCCCC1	none (no result: PvdQ inh, dFosB act, PglD DTNB, CDK5 inh)
CCN1CCCC1CNC(=O)c1ccc2c(c1)NC(=O)/C(=C\c1ccc(C)cc1)S2 (configuration not stated)	dFosB act 39
COc1ccc(S(=O)(=O)N(C)C[C@H]2OCCCC[C@H](C)Oc3ccc(NS(=O)(=O)c4ccc(C)cc4)cc3C(=O)N([C@H](C)CO)C[C@H]2C)cc1	SIRT5 block 28.6 (no result: PvdQ inh, dFosB act, CDK5 inh)
CO[C@H](C(=O)N(C)C[C@H]1OCc2ccccc2-c2c(n(C)c3ccccc23)C(=O)N([C@@H](C)CO)C[C@H]1C)c1ccccc1	none (no result: PvdQ inh, SIRT5 block, dFosB act, CDK5 inh)
Cc1noc(C)c1NC(=O)N(C)C[C@H]1OCCCC[C@@H](C)Oc2ccc(NC(=O)c3ccncc3)cc2C(=O)N([C@@H](C)CO)C[C@@H]1C	none (no result: PvdQ inh, dFosB act, CDK5 inh)
Cc1ccc(S(=O)(=O)N(C)C[C@H]2OCCCC[C@H](C)Oc3ccc(NS(=O)(=O)c4ccccc4)cc3C(=O)N([C@@H](C)CO)C[C@H]2C)cc1	SIRT5 block 23 (no result: PvdQ inh, dFosB act, CDK5 inh)
Cc1cccc(S(=O)(=O)N2C[C@@H]3[C@H](c4ccccc42)[C@@H](CO)N3C(=O)CC2CC2)c1	none (no result: PvdQ inh, dFosB act, CDK5 inh)
NC1=NC2(CCCCC2)n2c(nc3ccccc32)N1	none (no result: SIRT5 block, FGF22 binding)
Cc1noc(C)c1NC(=O)Nc1ccc2c(c1)CC(=O)N([C@H](C)CO)C[C@H](C)[C@H](CN(C)C(=O)Nc1ccccc1)O2	none (no result: PvdQ inh, dFosB act, CDK5 inh)
COCC#Cc1cnc2c(c1)C(=O)N([C@H](C)CO)C[C@@H](C)[C@H](CN(C)C(=O)Cc1ccccc1)O2	SIRT5 block 31.4 (no result: PvdQ inh, dFosB act, CDK5 inh)
C[C@@H]1CCCCO[C@@H](CN(C)C(=O)Cc2ccccc2)[C@H](C)CN([C@@H](C)CO)C(=O)c2cc(NC(=O)CCCN(C)C)ccc2O1	none (no result: PvdQ inh, dFosB act, CDK5 inh)
O=S(=O)(O)c1cc(Cl)cc(N=Nc2ccc(O)cc2O)c1O	SIRT5 block 39 (no result: PglD DTNB, FGF22 binding)
CCN1C/C(=C/c2sccc2C)c2nc3ccccc3c(C(=O)O)c2C1	none
CCOCCCNCc1ccc(OCc2ccccc2C)c(OC)c1	SIRT5 block 19.6
CC(C)C(=O)NNC(=O)c1c(O)c2ccccc2[nH]c1=O	none
COc1ccc(S(=O)(=O)N(C)C[C@H]2OCCCC[C@@H](C)Oc3ccc(NS(=O)(=O)c4ccc(C)cc4)cc3C(=O)N([C@@H](C)CO)C[C@H]2C)cc1	SIRT5 block 24.5 (no result: PvdQ inh, dFosB act, CDK5 inh, FGF22 binding)
Cn1cc(CN2CCC(C(=O)N3CCCC3)CC2)c(-c2ccccc2F)n1	FGF22 binding 43 (no result: PglD DTNB)
CCC(=O)Nc1ccc2c(c1)OC[C@@H](C)N(CCc1ccccc1)C[C@H](C)[C@H](OC)CN(C)C2=O	none (no result: PvdQ inh, dFosB act, PglD DTNB, CDK5 inh)
C[C@H]1CN([C@@H](C)CO)C(=O)Cc2cc(NC(=O)C3CC3)ccc2O[C@@H]1CN(C)Cc1ccc(Oc2ccccc2)cc1	none (no result: PvdQ inh, dFosB act, CDK5 inh)
Cc1ccc(NC(=S)NNc2ccc([N+](=O)[O-])cc2S(=O)(=O)Nc2ccccc2C(=O)O)cc1C	none (no result: SIRT5 block, FGF22 binding)
CC(=O)Nc1ccc(C=NNc2ccc(S(=O)(=O)Nc3ccccc3C(=O)O)cc2[N+](=O)[O-])cc1	SIRT5 block 17 (no result: FGF22 binding)
CC(CC(=O)OCC(=O)NC1CCS(=O)(=O)C1)c1ccccc1 (configuration not stated)	FGF22 binding 42.9 (no result: SIRT5 block)
O=C(C1CC1)N1[C@@H](CO)[C@@H](c2ccccc2)C12CN(Cc1cccc(Cl)c1)C2	none (no result: PvdQ inh, dFosB act, PglD DTNB, CDK5 inh)
C[C@@H]1CN([C@H](C)CO)S(=O)(=O)c2ccc(/C=C/c3ccccc3)cc2O[C@@H]1CN(C)C(=O)c1ccc2c(c1)OCO2	SIRT5 block 23.2 (no result: PvdQ inh, dFosB act, CDK5 inh, FGF22 binding)
C[C@H](CO)N1C[C@H](C)[C@@H](CN(C)CC2CCCCC2)Oc2ncc(C#C[C@@H](C)O)cc2C1=O	none (no result: PvdQ inh, dFosB act, CDK5 inh)
O=C(C[C@H]1C=C[C@@H](NC(=O)c2cccnc2)[C@@H](CO)O1)NCc1ccncn1	none (no result: PvdQ inh, dFosB act, PglD DTNB, CDK5 inh, FGF22 binding)
CC(=O)N(C)C[C@@H]1Oc2ncc(C#C[C@H](C)O)cc2C(=O)N([C@@H](C)CO)C[C@H]1C	none (no result: PvdQ inh, dFosB act, CDK5 inh)
COc1cccc(-c2ccc([C@@H]3[C@H]4CN(Cc5cncnc5)CCCCN4[C@H]3CO)cc2)c1	none (no result: PvdQ inh, SIRT5 block, dFosB act, CDK5 inh, FGF22 binding)
O=C(NN1C(=O)C2C(C1=O)C1C=CC2C12CC2)c1cccnc1 (configuration not stated)	FGF22 binding 44 (no result: PglD DTNB)
C/C=C/c1ccc2c(c1)O[C@H](CN(C)Cc1ccc(C(=O)O)cc1)[C@@H](C)CN([C@H](C)CO)S2(=O)=O	none (no result: PvdQ inh, dFosB act, CDK5 inh)
COc1ccc(/C=C2\SC(=N)N(c3ccc(F)cc3)C2=O)cc1OC	dFosB act 45 (no result: PglD DTNB)
C[C@@H]1CN([C@H](C)CO)C(=O)c2cc(NC(=O)Nc3ccc(C(F)(F)F)cc3)ccc2O[C@@H]1CN(C)S(C)(=O)=O	none (no result: PvdQ inh, dFosB act, CDK5 inh)
Cc1ccc(NC(=O)CN2C(=O)S/C(=C/c3ccc(-c4cccc(C(=O)O)c4)o3)C2=O)cc1	FGF22 binding 43 (no result: PglD DTNB)
C[C@@H]1CN([C@@H](C)CO)C(=O)c2cc(C#CCc3ccccc3)cnc2O[C@H]1CN(C)C(=O)C1CC1	none (no result: PvdQ inh, dFosB act, CDK5 inh)
OCCN1CCN(CC/C=C2/c3ccccc3Sc3ccc(Cl)cc32)CC1	dFosB act 17
C[C@H](CO)N1C[C@H](C)[C@H](CN(C)C(=O)Nc2ccc(F)cc2)Oc2ccc(NC(=O)Nc3ccc(F)cc3)cc2C1=O	SIRT5 block 24 (no result: PvdQ inh, dFosB act, CDK5 inh)
C[C@@H]1CN([C@H](C)CO)C(=O)c2cc(NS(=O)(=O)c3cccs3)ccc2O[C@@H](C)CCCCO[C@H]1CN(C)Cc1ccc2c(c1)OCO2	none (no result: PvdQ inh, SIRT5 block, dFosB act, CDK5 inh)
Cc1ccc(S(=O)(=O)N(C)C[C@H]2OCCCC[C@H](C)Oc3ccc(NS(=O)(=O)c4c(C)noc4C)cc3C(=O)N([C@@H](C)CO)C[C@H]2C)cc1	none (no result: PvdQ inh, dFosB act, CDK5 inh)
C[C@H]1CN([C@@H](C)CO)C(=O)c2cc(NC(=O)CCC(F)(F)F)ccc2O[C@@H]1CN(C)S(=O)(=O)c1cccs1	none (no result: PvdQ inh, dFosB act, CDK5 inh)
O=C(N=Nc1c(O)[nH]c2ccccc12)c1cc(-c2cccs2)[nH]n1	dFosB act 71
O=C(CN1CCC(NC(=O)c2ccccc2F)CC1)Nc1ccc2c(c1)OCCO2	FGF22 binding 43.4
C[C@@H]1CN([C@@H](C)CO)C(=O)c2cccc(NC(=O)Nc3ccc(C(F)(F)F)cc3)c2O[C@H]1CN(C)C(=O)NC1CCCCC1	SIRT5 block 101 (no result: PvdQ inh, dFosB act, CDK5 inh)

Source: PubChem (Broad Institute)
